Values joined by “and” are separate entries in the source; they are usually repeats but may differ in a detail not shown here. Identical values can stand only once. Active and inactive are the calls of the source. How the source made its calls: active means hit-call score of the fitted dose curve at least 0.9, where 1 is the maximum; inactive means score below 0.9.

This note sets out measurements from PubChem BioAssay (EPA / NIEHS).

This test in a line: BSK_LPS_PGE2: BioMAP Diversity Plus: LPS Assay for Prostaglandin E2 (PGE2) Biomarker Activity (AID 2283082). Particulars: primary human HUVEC with PBMC; actives raise or lower the signal. The protocol:
BSK_LPS is a cell-based, multiplexed-readout assay that uses umbilical vein endothelium and peripheral blood mononuclear cells, a human vascular primary cell co-culture, with measurements taken at 24 hours after chemical dosing in a 96-well plate.BSK_LPS_PGE2 is an assay component measured in the BSK_LPS assay. It measures PGE2 antibody related to regulation of gene expression using ELISA technology.Data from the assay component BSK_LPS_PGE2 was analyzed into 1 assay endpoint. This assay endpoint, BSK_LPS_PGE2, was analyzed with bidirectional fitting relative to DMSO as the negative control and baseline of activity. Using a type of binding reporter, gain or loss-of-signal activity can be used to understand changes in the signaling as they relate to the gene PTGER2. Furthermore, this assay endpoint can be referred to as a primary readout, because this assay has produced multiple assay endpoints where this one serves a signaling function. To generalize the intended target to other relatable targets, this assay endpoint is annotated to the gpcr intended target family, where the subfamily is rhodopsin-like receptor.
The levels of cell surface (or secreted, indicated by the prefix "s") biomarker endpoints were measured by ELISA. Overt cytotoxicity to cells in confluent adherent cultures (all systems other than the BT system) was assessed by measuring total protein levels using sulforhodamine B (SRB) staining in parallel cultures at the time of biomarker measurements, indicated as SRB endpoints. For proliferation assays for adherent cell types, individual cell types are cultured at sub-confluence and relative cell numbers quantified by SRB staining at time points optimized for each system (48 h: 3C and CASM3C systems; 72 h: BT and HDF3CGF systems; 96 h: SAg system). SRB was performed by staining cells with 0.1% SRB after fixation with 10% TCA and reading wells at 560 nm.Viability and proliferation of PBMC (T cells) was quantified by Alamar Blue reduction for the SAg and BT systems. For PBMC viability (referred to as PBMC Cytotoxicity within the assay endpoint names), cells were plated (75,000/well in a 96-well plate) and then chemical samples added for 1 h before addition of activators, SEB and TSST-1 (20 ng/mL final concentration each). Cells were incubated for 90 h. Then, Alamar Blue (20 uL/well) (Invitrogen, Cat DAL1100) was added for 6 h, and the plates were read with a fluorescence microplate reader at 546/580 nm (excitation/emission). For PBMC proliferation, cells were plated and activated as above but incubated for only 16 h prior to addition of Alamar Blue. Plates were read after 6 h.
In the case of `Oc1c(Cl)cc(Cl)c(Cl)c1Cc1c(O)c(Cl)cc(Cl)c1Cl`, the outcome was inactive. As to `CC1(C)CCC[C@]2(C)[C@H]3CCO[C@]3(C)CC[C@@H]12`, the result was inactive. As for `CC(C)(N=C=O)c1cccc(C(C)(C)N=C=O)c1`, the outcome was inactive. As for `CC(C=O)Cc1ccc(C(C)(C)C)cc1` (stereo not given), the result was inactive.

As for `CCN(CC)C(=O)N(CC)CC`, the result was inactive. As to `CS(=O)(=O)c1ccc(C2=C(c3ccccc3)C(=O)OC2)cc1`, the outcome was inactive. On the same count and under the same terms, then `COc1ccc(OC)c(N=Nc2c(O)ccc3ccccc23)c1`, with “inactive”; and `Cc1cc(CCC(=O)OCCOCCOCCOC(=O)CCc2cc(C)c(O)c(C(C)(C)C)c2)cc(C(C)(C)C)c1O`, with “inactive”; and `IC(I)I`, with “inactive”. `CN(C)C(=S)SC(=S)N(C)C`: the outcome was inactive. With `CCOC(=O)C(C#N)=C(c1ccccc1)c1ccccc1`, the concentration at half-maximal activity (AC50) was 6.95 µM (active) and 2.79 µM (active). Take `CCCCN(CCCC)C(=O)N(CCCC)CCCC`: the result was inactive. For `CS(=O)(=O)OCCCCOS(C)(=O)=O`, the result was inactive.

Consider `COc1cc(Cl)c(OC)cc1N`, for which the outcome was inactive. In the case of `CSCCC=O`, the result was inactive.

Regarding `CCCCCC(C=O)=Cc1ccccc1`, the AC50 was 34 µM (active). On to `O=CN1CCOCC1`, for which the result was inactive. In the case of `c1ccc2cc(Nc3ccc(Nc4ccc5ccccc5c4)cc3)ccc2c1`, the result was inactive.

Regarding `C=C(C)C(=O)OCC(CC)(COC(=O)C(=C)C)COC(=O)C(=C)C`, the result was inactive. Turning to `c1ccc(Oc2ccccc2)cc1`, the outcome was inactive.

For the compound `CC1(C)C2=CCCC(C)(C)[C@]23CC[C@H]1C3`, the outcome was inactive. Take `CC(C)(C)CC(C)(C)c1ccc(OCCOCC[N+](C)(C)Cc2ccccc2)cc1`: the result was inactive. With `O=C1c2ccccc2C(=O)c2c(O)ccc(O)c21`, the AC50 was 0.233 µM (active). For the compound `CC(=O)c1c(C)c([N+](=O)[O-])c(C(C)(C)C)c([N+](=O)[O-])c1C`, the outcome was inactive.

With `Clc1cc(Cl)c(-c2c(Cl)c(Cl)cc(Cl)c2Cl)cc1Cl`, the result was inactive. On to `O=C1OC2(c3ccccc31)c1ccc(O)c(Br)c1Oc1c2ccc(O)c1Br`, for which the AC50 is 11.1 µM (active). On to `C1=CC2C3C=CC(C3)C2C1` (stereo not given), for which the result was inactive. In the case of `O=C1OC[C@H](Cc2cccc(O)c2)[C@H]1Cc1cccc(O)c1`, the outcome was inactive.

As for `CCC(C)c1cc([N+](=O)[O-])cc([N+](=O)[O-])c1OC(=O)OC(C)C` (stereo not given), the AC50 is 5.42 µM (active). Regarding `CC(CN=Cc1ccccc1O)N=Cc1ccccc1O` (stereo not given), the result was inactive. Consider `O=C(Nc1ccc2c(O)c(N=Nc3ccc(N=Nc4ccc(S(=O)(=O)O)cc4)cc3)c(S(=O)(=O)O)cc2c1)c1ccccc1`, for which the outcome was inactive. Turning to `CN(C)C(=O)Nc1ccc(Oc2ccc(Cl)cc2)cc1`, the AC50 is 5.86 µM (active). Consider `C=C(C)C(=O)OCCOCCOCCOCCOC(=O)C(=C)C`, for which the result was inactive. In the case of `CCCCCCC(CO)CCCC` (stereo not given), the result was inactive. Still for that read-out and setting: then `CCCCCCCCCCCCCCCC(=O)OC/C=C(C)/C=C/C=C(C)/C=C/C1=C(C)CCCC1(C)C`, with “inactive”; and `c1ccc(CCc2ccccc2)cc1`, with “inactive”. On to `CN(c1nccc(=O)[nH]1)C1CCN(c2nc3ccccc3n2Cc2ccc(F)cc2)CC1`, for which the result was inactive. Turning to `C=C(C)[C@H]1CC=C(C)C(=O)C1`, the result was inactive.

For `C[C@@H]1CCN(C(=O)[C@H](CCCN=C(N)N)NS(=O)(=O)c2cccc3c2NC[C@H](C)C3)[C@@H](C(=O)O)C1`, the result was inactive. Turning to `CC=Cc1ccc(OCC)c(O)c1`, the AC50 is 0.44 µM (active).

What is called AC50 is the concentration at which the activity in the assay is half-maximal.
